Screening results (PubChem BioAssay)
Most compounds without a hit are left out; they make up all but 3.8% or so of the library.
mIDH1 inhibitor – qHTS for Inhibitors of mutant isocitrate dehydrogenase 1 (IDH1): qHTS | Isocitrate dehydrogenase [NADP] cytoplasmic (Homo sapiens), O75874 | IDH1-R132H enzyme, NADPH consumption, diaphorase/resazurin fluorescence | Potency, µM (series often up to 76.6 µM), most hits filed as inhibitors | hit rate 0.093% among 390,000 | AID 602179, 2012; also: nearly all actives have a fitted effect of over 65% in size
Target sequence (O75874 whole entry R132H, stated change not applied): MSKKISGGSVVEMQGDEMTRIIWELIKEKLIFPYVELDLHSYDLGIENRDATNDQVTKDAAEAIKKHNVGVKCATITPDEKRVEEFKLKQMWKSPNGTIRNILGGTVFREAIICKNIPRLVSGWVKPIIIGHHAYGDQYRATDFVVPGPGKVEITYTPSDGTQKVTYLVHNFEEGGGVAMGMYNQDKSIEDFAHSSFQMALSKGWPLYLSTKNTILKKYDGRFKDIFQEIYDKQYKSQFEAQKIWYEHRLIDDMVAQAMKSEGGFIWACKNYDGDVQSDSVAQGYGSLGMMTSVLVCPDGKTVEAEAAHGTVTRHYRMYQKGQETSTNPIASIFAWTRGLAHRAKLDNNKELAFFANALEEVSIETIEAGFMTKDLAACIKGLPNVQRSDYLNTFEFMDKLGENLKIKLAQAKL
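IDH1-R132H (0.5 ug/mL dispensed) in pH 7.5 Tris buffer was preincubated 30 min with compound, then given a substrate mix of 0.016 mM NADPH and 2 mM alpha-KG for 80 min at room temperature; remaining NADPH was read by diaphorase/resazurin fluorescence.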
Nrf2 ARE act – qHTS of Nrf2 Activators | AREc32 ARE-luciferase reporter (MCF7-derived line), luminescence, 24 h | hit rate 0.31% among 410,000 | Potency, µM (doses to about 46.1 µM), usual class: activators; also: nearly all actives have a fitted effect of over 65% in size
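Steps: seed AREc32_Fluc cells (1000/well, 5% FBS OPTI-MEM); incubate overnight at 37 deg C; add 23 nL compound; incubate 24 hr; add Steady-Glo; hold 30 min RT; read luminescence.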
Nrf2 block – Nrf2 qHTS screen for inhibitors | A549 ARE-Fluc reporter, luciferase luminescence, 18-24 h | Potency, µM (top dose mostly 46 µM), most hits filed as inhibitors | hit rate 2.1% among 360,000; also: nearly all actives have a fitted effect of over 60% in size
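Two sequential reads on A549 ARE_Fluc cells exposed to compound for 18-24 h: a CellTiter-Fluor fluorescence read for viability, then a luciferase luminescence read for Nrf2/ARE activity.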
A549 tox – Nrf2 qHTS screen for inhibitors: counterscreen for cytotoxicity; A549 ARE-Fluc cells, CellTiter-Fluor viability, 18-24 h; Potency, µM (top dose mostly 46 µM), hits mostly inhibitors; hit rate 0.16% among 390,000
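Cytotoxicity counterscreen: CellTiter-Fluor fluorescence was measured in A549 ARE_Fluc cells after 18-24 h of compound exposure in a concentration series. The subsequent BugLite luminescent read reports ARE-luciferase activity.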
ELG1 DNA repair – qHTS screen for small molecules that inhibit ELG1-dependent DNA repair in human embryonic kidney (HEK293T) cells expressing luciferase-tagged ELG1; HEK293T ELG1-luciferase reporter, luminescence, 16 h; DNA damage induced by 5-fluorouridine; Potency, µM (highest dose often 46.1 µM), hits mostly inhibitors; hit rate 2.3% among 330,000; AID 504467, 2011; also: nearly all actives have a fitted effect of over 55% in size
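DMSO vehicle served as the neutral condition. Each well held 2,000 cells given 5-fluorouridine plus compound; after 16 hr at 37 °C/5% CO2, ONE-Glo was added and luciferase measured 30 min later.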
Each line names hits and unclear results; the compound was inactive in the other large screens. Calls follow the shape of the dose curve; as a rule, active = well fitted curve in the direction sought with a large enough effect; inconclusive = small, poorly fitted or top-dose-only effect, or another doubt; inactive = no such curve, though single readings can be large; an effect the other way counts as inactive or inconclusive.

Cc1oc(-c2ccccc2F)nc1CSCC(=O)NC1CCCC1	Nrf2 block 18.4µM
Cc1ccc(S(=O)(=O)N2CCN(c3nc(-c4cscn4)nc4ccccc34)CC2)cc1	none (no result: mIDH1 inhibitor, Nrf2 ARE act, ELG1 DNA repair)
O=C(Nc1ccc2nc(-c3ccco3)c(-c3ccco3)nc2c1)N1CCN(c2ccccn2)CC1	A549 tox inconclusive, ELG1 DNA repair 12µM
CC(=O)Nc1nc(C)c(-c2csc(Nc3ccc(O)cc3)n2)s1	Nrf2 ARE act inconclusive, Nrf2 block inconclusive, ELG1 DNA repair inconclusive (no result: A549 tox)
CN(c1ccccc1)S(=O)(=O)c1ccc(C(=O)Nc2nnc(-c3ccc(F)cc3)o2)cc1	Nrf2 block 23µM, ELG1 DNA repair inconclusive
O=C(C1CCN(S(=O)(=O)c2cccc3cccnc23)CC1)N1CCN(c2ccc(Cl)cc2)CC1	Nrf2 block inconclusive, ELG1 DNA repair 18µM
COc1ccc(C2CC(=O)C3=C(C2)NC(C)=C(C(=O)Nc2ccccc2C)C3c2coc3ccc(C)cc3c2=O)cc1OC (stereo not given)	ELG1 DNA repair 5.8µM
C[N+](C)(C)CCC(=O)N1C/C(=C/c2ccccc2)C(=O)/C(=C\c2ccccc2)C1	Nrf2 ARE act inconclusive (no result: ELG1 DNA repair)
CC12CCC(C/C1=N\N=C1\NC(=O)/C(=C\c3cccc(Br)c3)S1)C2(C)C (stereo not given)	Nrf2 block 18µM, A549 tox inconclusive
Cc1ccnc(NC(=O)c2ccc(Cl)c(S(=O)(=O)N3CCCC3)c2)c1	Nrf2 block inconclusive
O=C(Nc1ccc2nc(-c3ccco3)c(-c3ccco3)nc2c1)N1CCCC1	none (no result: mIDH1 inhibitor, Nrf2 ARE act, ELG1 DNA repair)
CCN(CC)C(=O)c1sc2c(c1C)c(=O)n(CCc1ccccc1)c(=O)n2Cc1ccc(F)cc1Cl	none (no result: Nrf2 block, ELG1 DNA repair)
O=C(COC(=O)c1cc(S(=O)(=O)N2CCOCC2)c(Cl)cc1Cl)NCc1ccco1	none
Cc1c(C(=O)N2CCc3ccccc3C2)oc2ccc(S(=O)(=O)N3CCCCCC3)cc12	Nrf2 block 15µM, ELG1 DNA repair 16µM
Cc1ccc(NC(=O)Cc2ccc(Cl)c(Cl)c2)cc1S(=O)(=O)N(C)C	Nrf2 block inconclusive, ELG1 DNA repair 15µM
O=C(COC(=O)Cc1c(F)cccc1Cl)NCc1ccc2c(c1)OCO2	none
Cc1nc(N2CCN(C(=O)c3cccs3)CC2)c2c3c(sc2n1)CCCC3	mIDH1 inhibitor inconclusive, Nrf2 block 18µM, A549 tox inconclusive, ELG1 DNA repair inconclusive
Cc1noc(C)c1CSc1nc2sc3c(c2c(=O)n1C)CCCC3	Nrf2 block inconclusive, A549 tox inconclusive, ELG1 DNA repair 23µM
CN1CCN(C(=O)c2ccc(-c3cnc4cccnn34)cc2)CC1	none (no result: mIDH1 inhibitor, Nrf2 block, A549 tox, ELG1 DNA repair)
O=C(c1ccc(F)cc1)C1CCN(C(=S)Nc2ccc(F)cc2)CC1	Nrf2 block inconclusive, ELG1 DNA repair 10µM
COc1ccc(COc2cc(-c3cccc(OC)c3)nc3ccc(NC(=O)c4ccc(Cl)cc4)cc23)cc1	ELG1 DNA repair inconclusive
COC(=O)/C(N=Nc1cccc(C(F)(F)F)c1)=C(\C)O	none
COc1ccc(C(C#N)=C2C=CC(=NO)C=C2)cc1	Nrf2 ARE act 1.3µM
Nc1c(C(=O)Nc2ccc(Cl)c(C(F)(F)F)c2)sc2nc(-c3ccncc3)ccc12	Nrf2 block 7.31µM (no result: ELG1 DNA repair)
COc1ccc(-c2cc(C(=O)Nc3c(C)nn(Cc4ccc(C)cc4)c3C)no2)cc1OC	Nrf2 block inconclusive (no result: ELG1 DNA repair)
CN(c1ccccc1)S(=O)(=O)c1cccc(NC(=O)c2ccc(Cl)c([N+](=O)[O-])c2)c1	ELG1 DNA repair 21µM
COc1cccc(CNC(=O)[C@@H]2CCCN2C(=O)[C@H]2CCCCN2C(=O)c2ccc(Cl)cc2)c1	none (no result: mIDH1 inhibitor, Nrf2 block, A549 tox, ELG1 DNA repair)
Cc1c(C(=O)NCc2cccnc2)oc2ccc(S(=O)(=O)N3CCCCCC3)cc12	Nrf2 block inconclusive, ELG1 DNA repair 18µM
Cc1cccc2c1-c1sc(C(=O)Nc3ccccc3N3CCN(C)CC3)cc1CO2	ELG1 DNA repair 21µM
O=C(Nc1ccc(F)cc1)C1CCN(S(=O)(=O)c2ccc3c(c2)CCCN3C(=O)C2CCC2)CC1	none (no result: Nrf2 block, ELG1 DNA repair)
COc1cccc(C(=O)Nc2cccc(-c3nnc(-c4ccco4)o3)c2)c1	Nrf2 block inconclusive, ELG1 DNA repair 23µM
Cc1ccc2c(Sc3ccc(Cl)cc3)c(C(=O)N3CCC(C)CC3)[nH]c2c1	none (no result: ELG1 DNA repair)
Cc1ccc(S(=O)(=O)Nc2nc3ccccc3nc2NCc2ccco2)cc1	Nrf2 ARE act 22µM, Nrf2 block inconclusive, ELG1 DNA repair inconclusive
O=C(Cc1ccccc1)Nc1sc2c(c1C(=O)Nc1ccc(Cl)cc1)CCOC2	none (no result: mIDH1 inhibitor, Nrf2 ARE act, ELG1 DNA repair)
COc1cccc(-c2cc(C(=O)Nc3c(C)nn(Cc4ccccc4Cl)c3C)no2)c1	Nrf2 block 6.5µM (no result: ELG1 DNA repair)
CN(C)C(=O)CCc1ccc2c3c([nH]c2c1)[C@]1(C)[C@@H](C(=O)N2CCCCC2)C[C@H](CC(=O)NC(C)(C)C)C(=O)N1CC3	none
O=C(Nc1cc(S(=O)(=O)N2CCOCC2)ccc1N1CCOCC1)c1ccc([N+](=O)[O-])s1	Nrf2 block inconclusive, ELG1 DNA repair 21µM
COc1ccc(OC2CCN(S(=O)(=O)c3ccc(C(C)=O)cc3)CC2)cc1	Nrf2 block 21µM, ELG1 DNA repair 21µM
CC(=O)Nc1ccc(S(=O)(=O)Nc2ccc(C)c(C)c2)cc1	Nrf2 block inconclusive (no result: mIDH1 inhibitor, Nrf2 ARE act, ELG1 DNA repair)
O=C(NNC(=O)c1ccc(S(=O)(=O)N2CCOCC2)cc1)c1ccccc1	none
COC(=O)c1ccsc1NC(=O)CCS(=O)(=O)c1ccccc1	Nrf2 ARE act 12.6µM
COc1ccc(CCNC(=O)c2cc3c(=O)n4ccccc4nc3n(C3CCCCC3)c2=N)cc1OC	ELG1 DNA repair inconclusive
Cc1ccc(NC(=O)c2ccc(OC(F)(F)F)cc2)cc1S(=O)(=O)N(C)C	Nrf2 block 12µM, ELG1 DNA repair inconclusive
CC1CCN(S(=O)(=O)c2ccc3c(c2)c(=O)c(C(=O)NCc2cccs2)cn3C)CC1	none
O=C(O)c1cc(-c2cccs2)nn1-c1cccc(Cl)c1	ELG1 DNA repair inconclusive
Cc1ccc(S(=O)(=O)Nc2nc3ccccc3nc2NCc2ccco2)cc1C	Nrf2 block 21µM, ELG1 DNA repair inconclusive
CCCCCn1c(CCCNC(=O)c2cccc(C)c2)nc2ccccc21	Nrf2 block inconclusive, A549 tox inconclusive (no result: ELG1 DNA repair)
CCOC(=O)c1cc2c(=Cc3ccc(N(C)C)cc3)c3ccccc3n2[n+]1C	Nrf2 block 8.2µM, A549 tox inconclusive (no result: ELG1 DNA repair)
COc1ccc(CCNC(=O)c2cc(-c3ccc(C)c(C)c3)nc3ccccc23)cc1OC	none (no result: Nrf2 block, ELG1 DNA repair)
O=C(NCCc1ccccc1Cl)c1cc2ccccn2n1	Nrf2 block inconclusive (no result: ELG1 DNA repair)
CC(C)(C)OC(=O)N(Cc1ccccc1)Cc1cccc(OCc2cccc(NC(=O)C3CC3)c2)c1	Nrf2 block 26µM (no result: ELG1 DNA repair)
Cc1c(Cl)ccc2c(C(=O)NCCCn3nccc3C)cc(-c3ccccn3)nc12	ELG1 DNA repair 18.3µM
COc1cc(/C=C/C(=O)N(C)CC(=O)Nc2ccccc2SC)cc(OC)c1OC	ELG1 DNA repair 16.4µM
